Source: PubChem BioAssay
For part of these data: Measured potencies and affinities stand elsewhere. Calls of active or inactive are those of the source. Unless noted, how the calls were made is not given here.

Key:
[1] = antimalarial activity against Dd2 strain (AID 2302;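 active means growth inhibition above 50% at the single 2 µM test dose, taken to imply half-maximal potency below 2 µM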;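 further: 0% = DMSO untreated growth and 100% = chloroquine plus artemisinin killed control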); details: P. falciparum Dd2 in RBCs, LDH growth readout, 72 h; at 2 µM; hits give high values
[2] = human hepatoma cell viability loss – ATP luminescence, cytotoxicity control for P. falciparum antimalarial project, primary screen (AID 2303;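 active means inhibition above 50%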;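 further: 0% = DMSO wells and 100% = digitonin-killed cells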); details: HepG2 viability, 24-48 h, at 10 µM, hits give high values
[3] = target: L-lactate dehydrogenase (Plasmodium falciparum (isolate CDC / Honduras)) (UniProt Q27743); experiment: PfLDH activity inhibition – cell lysate, 3D7 strain, counter-screen for P. falciparum growth inhibition project (AID 2304);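 further: 0% = vehicle and 100% = reference inhibitor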; details: P. falciparum 3D7 crude extract, LDH APAD/NBT absorbance; at 2 µM; hits give high values
[4] = inhibition of 3D7 malaria parasite growth – strain 3D7 (AID 2306);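 further: 0% = DMSO wells and 100% = chloroquine plus artemisinin control wells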; details: P. falciparum 3D7 erythrocytic growth, LDH absorbance, 72 h; at 2 µM; hits give high values
[5] = target: Calcium-dependent protein kinase 1 (Plasmodium falciparum (isolate 3D7)) (UniProt P62344); experiment: PfCDPK1 kinase inhibitors, biochemical, TCAMS library (AID 1159585; cut-off not given, nearly all actives have IC50 up to about 0.98 µM;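 further: inhibitors leave more ATP so luminescence rises with inhibition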); details: recombinant PfCDPK1, Kinase-Glo ATP depletion luminescence
[6] = target: Plasmodium falciparum protein kinase 6 (PK6, PF3D7_1337100) (UniProt Q8IDW1); experiment: PfPK6 kinase inhibitors, biochemical, TCAMS library (AID 1159586); details: recombinant PfPK6, Kinase-Glo ATP depletion luminescence
[7] = target: Protein kinase 7 (PK7), Plasmodium falciparum 3D7 (PF3D7_0213400) (UniProt Q7YTF7); experiment: inhibition of Plasmodium PK7 catalytic activity – biochemical, TCAMS antimalarial set, Kinase-Glo luminescence (AID 1159587); details: recombinant PfPK7, Kinase-Glo ATP depletion luminescence
[8] = target: Calcium-dependent protein kinase 4 (Plasmodium falciparum (isolate 3D7)) (UniProt Q8IBS5); experiment: PfCDPK4 kinase inhibitors, biochemical, TCAMS library (AID 1159588; cut-off not given, nearly all actives have IC50 up to about 0.91 µM); details: recombinant PfCDPK4, Kinase-Glo ATP depletion luminescence
Calcium-dependent protein kinase 4 (Plasmodium falciparum (isolate 3D7)), sequence (Q8IBS5 whole entry, looked up): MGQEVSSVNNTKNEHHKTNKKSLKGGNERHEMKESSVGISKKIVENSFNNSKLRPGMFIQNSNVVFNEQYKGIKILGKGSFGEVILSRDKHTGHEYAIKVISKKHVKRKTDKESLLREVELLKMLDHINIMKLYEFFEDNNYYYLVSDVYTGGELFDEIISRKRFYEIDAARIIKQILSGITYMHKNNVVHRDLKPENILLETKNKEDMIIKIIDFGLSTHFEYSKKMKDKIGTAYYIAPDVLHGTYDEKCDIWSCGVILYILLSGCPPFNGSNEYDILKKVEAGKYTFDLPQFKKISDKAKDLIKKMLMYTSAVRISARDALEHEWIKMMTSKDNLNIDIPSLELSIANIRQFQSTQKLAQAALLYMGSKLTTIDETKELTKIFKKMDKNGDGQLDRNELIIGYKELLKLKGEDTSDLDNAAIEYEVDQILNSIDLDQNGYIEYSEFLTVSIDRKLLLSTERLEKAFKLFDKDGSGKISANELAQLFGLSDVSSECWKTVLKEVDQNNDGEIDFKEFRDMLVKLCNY

Protein kinase 7 (PK7), Plasmodium falciparum 3D7 (PF3D7_0213400), sequence (Q7YTF7 1-343): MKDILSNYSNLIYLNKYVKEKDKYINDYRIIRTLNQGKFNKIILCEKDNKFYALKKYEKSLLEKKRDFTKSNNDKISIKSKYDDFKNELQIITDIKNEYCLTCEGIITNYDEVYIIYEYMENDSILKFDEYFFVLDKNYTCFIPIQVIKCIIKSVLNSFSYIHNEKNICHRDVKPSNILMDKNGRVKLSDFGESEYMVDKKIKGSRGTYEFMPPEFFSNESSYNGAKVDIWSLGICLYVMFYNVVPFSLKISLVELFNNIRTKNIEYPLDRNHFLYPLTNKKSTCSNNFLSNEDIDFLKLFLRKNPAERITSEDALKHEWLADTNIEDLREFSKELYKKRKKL
Calcium-dependent protein kinase 1 (Plasmodium falciparum (isolate 3D7)), sequence (P62344 whole entry, looked up): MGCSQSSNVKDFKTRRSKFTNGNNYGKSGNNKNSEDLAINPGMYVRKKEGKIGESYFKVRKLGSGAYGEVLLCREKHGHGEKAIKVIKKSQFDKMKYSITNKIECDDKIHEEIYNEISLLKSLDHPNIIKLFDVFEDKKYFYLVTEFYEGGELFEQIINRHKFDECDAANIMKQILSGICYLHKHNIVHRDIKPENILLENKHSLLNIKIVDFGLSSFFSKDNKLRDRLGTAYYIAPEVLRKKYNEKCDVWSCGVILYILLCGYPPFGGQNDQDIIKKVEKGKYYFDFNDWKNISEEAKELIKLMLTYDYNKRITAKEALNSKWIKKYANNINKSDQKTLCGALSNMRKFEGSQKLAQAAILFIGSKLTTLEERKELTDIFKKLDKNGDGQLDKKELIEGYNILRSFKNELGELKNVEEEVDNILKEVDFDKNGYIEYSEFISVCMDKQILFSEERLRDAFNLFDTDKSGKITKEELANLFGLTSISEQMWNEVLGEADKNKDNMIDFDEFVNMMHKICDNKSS
Plasmodium falciparum protein kinase 6 (PK6, PF3D7_1337100), sequence (Q8IDW1 1-305): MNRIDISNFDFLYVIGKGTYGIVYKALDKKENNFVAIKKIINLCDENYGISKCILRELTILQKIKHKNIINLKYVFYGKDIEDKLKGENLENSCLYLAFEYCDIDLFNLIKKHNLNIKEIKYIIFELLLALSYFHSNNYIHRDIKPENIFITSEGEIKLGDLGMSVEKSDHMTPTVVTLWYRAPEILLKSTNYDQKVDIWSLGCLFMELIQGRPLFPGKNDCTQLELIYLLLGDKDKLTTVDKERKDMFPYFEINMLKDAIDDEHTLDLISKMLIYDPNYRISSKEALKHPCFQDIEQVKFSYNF
L-lactate dehydrogenase (Plasmodium falciparum (isolate CDC / Honduras)), sequence (Q27743 whole entry, looked up): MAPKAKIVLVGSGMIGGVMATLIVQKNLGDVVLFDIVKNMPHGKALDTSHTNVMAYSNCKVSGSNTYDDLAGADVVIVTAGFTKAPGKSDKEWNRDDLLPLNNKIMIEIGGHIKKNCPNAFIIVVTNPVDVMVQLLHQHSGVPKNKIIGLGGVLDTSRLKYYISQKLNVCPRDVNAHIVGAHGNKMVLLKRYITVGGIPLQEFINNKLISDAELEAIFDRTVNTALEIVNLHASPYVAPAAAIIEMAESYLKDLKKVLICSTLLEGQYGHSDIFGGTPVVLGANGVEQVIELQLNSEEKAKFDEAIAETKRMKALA

CC(C)NCc1ccc(-c2ccc(NS(=O)(=O)c3cccc4cccnc34)cc2)cc1
inactive: growth inhibition [1] 45% | inhibition [2] 27% | inhibition [3] -4% | outcome [5] | outcome [6] | outcome [7] | outcome [8]
active: growth inhibition [4] 90%

CC(C)N1CCC(N(Cc2ccc(-c3ccc(C(F)(F)F)cc3)cc2)C(=O)Cn2c(CCc3cccc(F)c3F)cc(=O)c3ccccc32)CC1
inactive: inhibition [3] -6% | outcome [5] | outcome [6] | outcome [7] | outcome [8]
active: growth inhibition [1] 73% | inhibition [2] 50% | growth inhibition [4] 99%

N#Cc1cccc(C(=O)Nc2cccc(-c3cccc(CN4CCNCC4)c3)c2)c1
inactive: growth inhibition [1] 10% | inhibition [2] 37% | inhibition [3] -3% | outcome [5] | outcome [6] | outcome [7] | outcome [8]
active: growth inhibition [4] 89%

Cc1nc(-c2ccc(-c3ccc(NC(=O)c4coc5ccc(N6C[C@@H](C)N(C)[C@@H](C)C6)cc45)cc3)c(C)c2)no1
active: growth inhibition [4] 96%
inactive: growth inhibition [1] 46% | inhibition [2] 21% | inhibition [3] 1% | outcome [5] | outcome [6] | outcome [7] | outcome [8]

O=C(Nc1ccsc1)Nc1cccc(-c2cccc(-c3nc4ccccc4[nH]3)c2)c1
inactive: inhibition [3] -7% | outcome [5] | outcome [6] | outcome [7] | outcome [8]
active: growth inhibition [1] 55% | inhibition [2] 61% | growth inhibition [4] 101%

O=C(Nc1ccc(-c2cccc(-c3nc4ccc(C(F)(F)F)cc4[nH]3)c2)cc1)Nc1ccc(Cl)c(Cl)c1
active: growth inhibition [4] 98%
inactive: growth inhibition [1] 23% | inhibition [2] 42% | inhibition [3] 7% | outcome [5] | outcome [6] | outcome [7] | outcome [8]

Cc1nc2ccc3ccc(CNc4ccc5c(c4)CN([C@H](CCC(=O)O)C(=O)O)C5=O)cc3c2c(=O)[nH]1
inactive: inhibition [2] 38% | inhibition [3] 2% | outcome [5] | outcome [6] | outcome [7] | outcome [8]
active: growth inhibition [1] 90% | growth inhibition [4] 87%

CC(=O)Nc1ccc(CN2CCC(NC(=O)c3ccc(-c4cccc(C(F)(F)F)c4)s3)CC2)cc1
inactive: growth inhibition [1] 16% | inhibition [2] 35% | inhibition [3] -3% | outcome [5] | outcome [6] | outcome [7] | outcome [8]
active: growth inhibition [4] 100%

Cc1ccc(Oc2ccc(NC(=O)CNc3ccccc3N3CCCC3=O)cc2)cc1
inactive: inhibition [2] 14% | inhibition [3] -5% | outcome [5] | outcome [6] | outcome [7] | outcome [8]
active: growth inhibition [1] 97% | growth inhibition [4] 98%

NC(N)=NC(=O)Nc1cc(Cl)c(Cl)c(Br)c1
active: growth inhibition [1] 99% | growth inhibition [4] 99%
inactive: inhibition [2] 16% | inhibition [3] -2% | outcome [5] | outcome [6] | outcome [7] | outcome [8]

Oc1ccc(CCCNc2nc(NCc3cccc4ccccc34)nc(NC3CCNCC3)n2)cc1
active: growth inhibition [4] 91%
inactive: growth inhibition [1] -3% | inhibition [2] 8% | inhibition [3] 1% | outcome [5] | outcome [6] | outcome [7] | outcome [8]

Cc1ccc(C(=O)Nc2cccc(CN3CCCN(Cc4ccc(O)cc4)CC3)c2)cc1
active: growth inhibition [4] 88%
inactive: growth inhibition [1] 5% | inhibition [2] -4% | inhibition [3] -3% | outcome [5] | outcome [6] | outcome [7] | outcome [8]

COc1cccc(C2CCN(CCN3CCC(NC(=O)c4ccc(-c5ccc(C(F)(F)F)cc5)cc4)CC3)CC2)c1
inactive: inhibition [2] 46% | inhibition [3] -7% | outcome [5] | outcome [6] | outcome [7] | outcome [8]
active: growth inhibition [1] 99% | growth inhibition [4] 99%

O=C(Nc1ccccc1)N1CCC(CN2CCOC(c3ccccc3)(c3ccccc3)C2)CC1
active: growth inhibition [1] 98% | growth inhibition [4] 96%
inactive: inhibition [2] 10% | inhibition [3] 2% | outcome [5] | outcome [6] | outcome [7] | outcome [8]

O=C(Nc1ccc(Cn2ncc(N3CCCNCC3)c(Cl)c2=O)cc1)Nc1ccc(C(F)(F)F)cc1
active: growth inhibition [1] 58% | growth inhibition [4] 90%
inactive: inhibition [2] 12% | inhibition [3] 4% | outcome [5] | outcome [6] | outcome [7] | outcome [8]

O=C(/C=C/c1ccc(Cl)c(Cl)c1)NCCCCCN1CCN(C(=O)Nc2cccc(F)c2)CC1
inactive: growth inhibition [1] 1% | inhibition [2] 12% | inhibition [3] -1% | outcome [5] | outcome [6] | outcome [7] | outcome [8]
active: growth inhibition [4] 91%

Cc1ccc(C2=NNC3(S2)C(=O)Nc2ccc(C)cc23)cc1 (configuration not stated)
active: growth inhibition [1] 89% | growth inhibition [4] 95%
inactive: inhibition [2] 35% | inhibition [3] 6% | outcome [5] | outcome [6] | outcome [7] | outcome [8]

O=C(NCC1CCC(C(=O)O)CC1)c1ccc(/C=C/C(=O)N2CCc3ccccc3C2c2ccc3c(c2)OCO3)cc1 (configuration not stated)
active: inhibition [2] 66% | growth inhibition [4] 91%
inactive: growth inhibition [1] 17% | inhibition [3] 2% | outcome [5] | outcome [6] | outcome [7] | outcome [8]

O=C(Nc1cccc(-c2ccc(-c3nc4ccccc4[nH]3)cc2)c1)c1cnn2cccnc12
inactive: growth inhibition [1] 1% | inhibition [2] 9% | inhibition [3] -3% | outcome [5] | outcome [6] | outcome [7] | outcome [8]
active: growth inhibition [4] 87%

CCOc1ccc2nc(C)cc(NN=Cc3ccccc3)c2c1
active: growth inhibition [4] 96%
inactive: growth inhibition [1] 8% | inhibition [2] 5% | inhibition [3] -3% | outcome [5] | outcome [6] | outcome [7] | outcome [8]

O=S(=O)(c1ccc(Oc2ccccc2)cc1)N(CCC(O)(C(F)(F)F)C(F)(F)F)Cc1cccc(O)c1
active: growth inhibition [1] 99% | growth inhibition [4] 102%
inactive: inhibition [2] -13% | inhibition [3] 5% | outcome [5] | outcome [6] | outcome [7] | outcome [8]

COc1ccc2ncc(F)c([C@@H](O)CN3CCC(NCc4cc5c(cn4)OCCO5)CC3)c2c1
active: growth inhibition [1] 98% | growth inhibition [4] 100%
inactive: inhibition [2] -4% | inhibition [3] -7% | outcome [5] | outcome [6] | outcome [7] | outcome [8]

CC(C)(C)OC(=O)Nc1cccc(-c2csc(N=C(N)N)n2)c1
inactive: inhibition [2] 4% | inhibition [3] 2% | outcome [5] | outcome [6] | outcome [7] | outcome [8]
active: growth inhibition [1] 83% | growth inhibition [4] 97%

Cc1cccc2[nH]c(-c3ccc(-c4ccc(CNCc5ccc(CN)cc5)cc4)cc3)nc12
inactive: growth inhibition [1] 46% | inhibition [2] 14% | inhibition [3] -4% | outcome [5] | outcome [6] | outcome [7] | outcome [8]
active: growth inhibition [4] 100%

CCCCCCc1cc2cc(-c3nc(-c4ccc(OC)cc4)cs3)c(=O)oc2cc1O
active: growth inhibition [1] 93% | growth inhibition [4] 97%
inactive: inhibition [2] 45% | inhibition [3] -6% | outcome [5] | outcome [6] | outcome [7] | outcome [8]

OC(CNc1ccnc(Nc2cccc(Cl)c2)n1)c1ccccc1C(F)(F)F (configuration not stated)
inactive: growth inhibition [1] 36% | inhibition [2] 40% | inhibition [3] 0% | outcome [5] | outcome [6] | outcome [7] | outcome [8]
active: growth inhibition [4] 95%

Cc1ccc2c(NN=Cc3cccc([N+](=O)[O-])c3)cc(C)nc2c1
active: growth inhibition [1] 97% | growth inhibition [4] 102%
inactive: inhibition [2] 33% | inhibition [3] 5% | outcome [5] | outcome [6] | outcome [7] | outcome [8]

CCC(C)OC(=O)C1=C(C)NC2=C(C(=O)CC(c3ccc(OC)c(OC)c3)C2)C1c1ccc(C)o1 (configuration not stated)
inactive: inhibition [2] 6% | inhibition [3] 2% | outcome [5] | outcome [6] | outcome [7] | outcome [8]
active: growth inhibition [1] 82% | growth inhibition [4] 93%

C=CCOc1ccc(-c2c(C)[nH]c(C)c(Br)c2=O)cc1
inactive: inhibition [2] 5% | inhibition [3] -3% | outcome [5] | outcome [6] | outcome [7] | outcome [8]
active: growth inhibition [1] 96% | growth inhibition [4] 98%

O=C(Nc1ccc(OCc2ccccc2)cc1)c1nc2ccccc2nc1Cl
active: growth inhibition [1] 95% | growth inhibition [4] 96%
inactive: inhibition [2] 48% | inhibition [3] 3% | outcome [5] | outcome [6] | outcome [7] | outcome [8]

Cc1c(CNCCCNc2cc(=O)c3ccccc3[nH]2)sc(/C=N/O)c1Br
active: growth inhibition [4] 82%
inactive: growth inhibition [1] -2% | inhibition [2] 0% | inhibition [3] 6% | outcome [5] | outcome [6] | outcome [7] | outcome [8]

Nc1c2c(nc3cc(NC(=O)c4ccc([N+](=O)[O-])cc4)ccc13)CCCC2
active: growth inhibition [1] 58% | growth inhibition [4] 100%
inactive: inhibition [2] 11% | inhibition [3] -2% | outcome [5] | outcome [6] | outcome [7] | outcome [8]

COc1ccc2nc(C)cc(Nc3ccc(Oc4ccc(Br)c5ccccc45)c(Cl)c3)c2c1
active: growth inhibition [1] 101% | inhibition [2] 100% | growth inhibition [4] 100%
inactive: inhibition [3] -3% | outcome [5] | outcome [6] | outcome [7] | outcome [8]

CCN(CC)CCN(Cc1ccc(-c2ccc(C(F)(F)F)cc2)cc1)C(=O)Cn1c(CCc2cccc(F)c2F)nc(=O)c2cc(C)ccc21
inactive: growth inhibition [1] 43% | inhibition [2] 19% | inhibition [3] 0% | outcome [5] | outcome [6] | outcome [7] | outcome [8]
active: growth inhibition [4] 95%

COc1ccc(-c2ccc(NC(=O)c3cccc(Cl)c3)cc2)cc1CN(C)CCO
inactive: inhibition [2] 39% | inhibition [3] -4% | outcome [5] | outcome [6] | outcome [7] | outcome [8]
active: growth inhibition [1] 52% | growth inhibition [4] 89%

CCCCCN=C(N)c1ccc(OCCCCCOc2ccc(C(N)=NCCCCC)cc2)cc1
active: growth inhibition [1] 98% | growth inhibition [4] 99%
inactive: inhibition [2] 3% | inhibition [3] 6% | outcome [5] | outcome [6] | outcome [7] | outcome [8]

CCOC(=O)NC1=NC(C)(C)N(OCc2ccc(Cl)c(Cl)c2)C(N)=N1
active: growth inhibition [1] 90% | inhibition [2] 66% | growth inhibition [4] 96%
inactive: inhibition [3] -5% | outcome [5] | outcome [6] | outcome [7] | outcome [8]

CCCCCn1c(Sc2ccc(C#N)c([N+](=O)[O-])c2)nnc1-c1cccs1
inactive: growth inhibition [1] 38% | inhibition [2] 19% | inhibition [3] -1% | outcome [5] | outcome [6] | outcome [7] | outcome [8]
active: growth inhibition [4] 91%

Cc1cccc2[nH]c(-c3cccc(-c4ccc(NC(=O)C5CCN(C)CC5)cc4)c3)nc12
inactive: inhibition [2] 16% | inhibition [3] 3% | outcome [5] | outcome [6] | outcome [7] | outcome [8]
active: growth inhibition [1] 100% | growth inhibition [4] 101%
